Source: PubChem BioAssay (NCATS)
Results filed as inconclusive are left out. The source made the active and inactive calls. The call rests on the fitted dose curve; in most records, active means well fitted cell-killing curve with a large enough effect; inconclusive means small, poorly fitted or top-dose-only effect; inactive means flat fitted curve, though single readings scatter.

Experiment: qHTS of pediatric cancer cell lines to identify multiple opportunities for drug repurposing: Primary screen for control Hh wild type fibroblast cells (AID 1347106);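 further: a drop in luminescence marks cytotoxicity and a rise apparent proliferation; nearly all actives have a fitted effect of over 55% in size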
Conditions: Hh wild-type fibroblast viability, CellTiter-Glo luminescence, 48 h; series mostly up to 46 µM
Text: Drug repurposing or repositioning has been offered as a strategy for drug development in oncology programs. This approach has special potential for childhood cancers and other rare or orphan diseases, where the expected return on new drug development has been a disincentive to pharmaceuticals.
In this project we exploit the poly-pharmacology of drugs to discover new indications via phenotypic screening of a panel of 19 well-characterized cell lines derived from solid tumors seen in children and adolescents. The goal is to identify approved drugs with previously unrecognized anticancer properties that has the potential to reveal new mechanisms and biological processes involved in carcinogenesis or drug resistance. We employed a titration-based paradigm (quantitative high-throughput screening or qHTS), where all compounds were tested at multiple concentrations for their effect on cell viability. Concentration-response curves (CRCs) were derived directly from the primary screen, and both potency and efficacy values were used to identify compounds with robust bioactivity profiles. We screened the NIH Chemical Genomics Center (NCGC) Pharmaceutical Collection (NPC) and Mechanism Interrogation Plate (MIPE) small molecule collections of approved and investigational compounds against these cell lines; and measured metabolically active cells after 48 hours of compound treatment as a proxy for cell viability.
Assay Submitter: Nathalia J. Martinez, National Center for Advancing Translational Sciences, National Institutes of Health, Rockville, MD, USA; email: natalia.martinez@nih.gov
[1] Shen, M et al. Quantitative high-throughput phenotypic screening of pediatric cancer cell lines identifies multiple opportunities for drug repurposing. Oncotarget 2017 Dec 19;9(4):4758-4772. PMID 29435139.
The cells were obtained from University of North Carolina (UNC), Pediatric Preclinical Testing Program (PPT), and Coriell Institute (CI).
qHTS cell viability assay:
Cells were assayed in growth media at a density of 500-1,000 cells/well. Five microliters of cells were dispensed into 1,536-well, white, solid-bottom, TC-treated plates (Greiner Bio One) using a multidrop dispenser and incubated at 37 degrees C, 5% CO2, under a humidified atmosphere for 5 hours. Twenty-three nanoliters of compounds and controls (neutral control DMSO or positive control bortezomib at final concentration of 2.3 µM) were subsequently transferred by Kalypsys pintool. For primary screens, the MIPE collection was tested at 11-point dilutions (final concentrations range from 0.78 nM to 46 µM) and the NPC collection at 8-point dilutions (final concentrations range from 0.59 nM to 46 µM). Compounds tested in follow-up screens were assayed at 11-point dilutions. Cells were incubated for 48 hours, followed by addition of 3 µL of CellTiter-Glo (Promega). After a 15 min incubation at room temperature, samples were analyzed for luminescence intensity using a ViewLux High-throughput CCD imager equipped with clear filters.

Compound | outcome
COc1ccc2c(c1OC)C(=O)O[C@H]2[C@@H]1c2cc3c(cc2CCN1C)OCO3 | inactive
Clc1ccc(C(c2ccc(Cl)cc2)C(Cl)(Cl)Cl)cc1 | inactive
C[C@]12CC[C@H]3[C@@H](CCC4=CC(=O)CC[C@@H]43)[C@@H]1CC[C@@H]2OC(=O)CCC1CCCCC1 | inactive
O=C(N/N=C/c1ccc([N+](=O)[O-])o1)c1cc([N+](=O)[O-])cc([N+](=O)[O-])c1O | inactive
O=[N+]([O-])O[C@H]1CO[C@H]2[C@@H]1OC[C@H]2O[N+](=O)[O-] | inactive
C=CCC1([C@H](C)CCC)C(=O)NC(=O)NC1=O | inactive
CC(C)(C)NCC(O)c1cc(Cl)c(N)c(C(F)(F)F)c1 (stereo not given) | inactive
NC1=NC(=O)C(c2ccccc2)O1 (stereo not given) | inactive
CCCN(CCC)C(=O)Cc1c(-c2ccc(Cl)cc2)nc2ccc(Cl)cn12 | inactive
CC(C)N(CCC(C(N)=O)(c1ccccc1)c1ccccn1)C(C)C (stereo not given) | inactive
CNC(C)(C)Cc1ccccc1 | inactive
O=P1(N(CCCl)CCCl)NCCCO1 (stereo not given) | inactive
CNCC(=O)c1ccc(O)c(O)c1 | inactive
Nc1ccccc1 | inactive
Cc1ncsc1CCCl | inactive
CCN[C@H](C)Cc1cccc(C(F)(F)F)c1 | inactive
O=c1oc2ccccc2c(O)c1Cc1c(O)c2ccccc2oc1=O | inactive
CCC1(c2ccc(N)cc2)CCC(=O)NC1=O (stereo not given) | inactive
COc1ccc2c3c1O[C@H]1[C@H](O)CC[C@H]4[C@@H](C2)N(C)CC[C@@]341 | inactive
CCOC(=O)CC(SP(=S)(OC)OC)C(=O)OCC (stereo not given) | inactive

Compound | outcome
COP(=S)(OC)Oc1ccc(SC)c(C)c1 | inactive
COP(=S)(OC)SCN1C(=O)c2ccccc2C1=O | inactive
COP(=S)(OC)Oc1cc(Cl)c(Cl)cc1Cl | inactive
CC(Cc1ccccc1)N(C)Cc1ccco1 (stereo not given) | inactive
C[C@]12CCC(=O)C=C1CC[C@@H]1[C@H]3CC[C@](C)(O)[C@@]3(C)CC[C@@H]12 | inactive
NCCc1ccc(O)cc1 | inactive
O=C(Nc1ccc(Br)cc1)c1cc(Br)cc(Br)c1O | inactive
CCc1cc2c(s1)-n1c(C)nnc1CN=C2c1ccccc1Cl | inactive
CCC1(CC)C(=O)C=CNC1=O | inactive
CC(=O)OCC1=C(C(=O)O)N2C(=O)[C@@H](N)[C@H]2SC1 | inactive
ClCCN1CCCC1 | inactive
COc1cc(OC)c(OC)cc1C=O | inactive
C[C@]12Cc3cn[nH]c3C[C@@H]1CC[C@@H]1[C@@H]2CC[C@@]2(C)[C@H]1CC[C@]2(C)O | inactive
c1ccc(CN2CCNCC2)cc1 | inactive
O=C1c2ccccc2C(=O)C1C(=O)C(c1ccccc1)c1ccccc1 | inactive
COc1cccc([C@@]2(O)CCCC[C@@H]2CN(C)C)c1 | inactive
Nc1ccc([As](=O)(O)O)cc1 | inactive
CN1C(=O)COc2c(C(=O)NC3CN4CCC3CC4)cc(Cl)cc21 (stereo not given) | inactive
C=C(C)[C@H]1CN[C@H](C(=O)O)[C@H]1CC(=O)O | inactive
CC[N+]1(CC)CCC(OC(=O)C(O)(c2ccccc2)c2ccccc2)C1 (stereo not given) | inactive
